Where “and” joins values, the source holds several entries; their conditions need not be identical. Equal entries are not always repeated.
The compounds below were run against T1, Aurora kinase A (Homo sapiens) (UniProt O14965). Settings: at 1 µM.
T1 sequence (whole entry): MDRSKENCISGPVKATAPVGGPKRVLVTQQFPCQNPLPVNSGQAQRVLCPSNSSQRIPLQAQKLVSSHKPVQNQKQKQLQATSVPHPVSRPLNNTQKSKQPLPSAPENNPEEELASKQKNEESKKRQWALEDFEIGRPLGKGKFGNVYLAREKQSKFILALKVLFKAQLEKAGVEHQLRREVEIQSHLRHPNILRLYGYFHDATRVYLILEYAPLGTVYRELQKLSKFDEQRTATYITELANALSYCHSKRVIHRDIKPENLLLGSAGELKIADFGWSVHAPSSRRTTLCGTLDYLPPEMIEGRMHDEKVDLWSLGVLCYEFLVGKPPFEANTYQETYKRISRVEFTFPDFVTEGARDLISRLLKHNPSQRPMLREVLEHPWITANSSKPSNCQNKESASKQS

Going from CNC(=O)c1cncc(/C=C/c2ccccc2C)c1 to Cc1cc(O)cc(C)c1/C=C/c1cncc(C(=O)OC(C)(C)C)c1, the inhibition rises from 9.59% to 14.9%.

Going from CC(C)c1ccc(-c2cc(-c3c[nH]nc3-c3ccccn3)ccn2)cc1 to c1ccc(-c2n[nH]cc2-c2ccnc(-c3ccc(OCCn4ccnc4)cc3)c2)nc1, the inhibition rises from 3.72% to 11.1%.

Going from Fc1cccc(COc2ccc(Nc3ncncc3C#Cc3ccccc3)cc2Cl)c1 to O=C(O[C@H]1CN[C@H](C#Cc2cc3ncnc(Nc4ccc(OCc5cccc(F)c5)c(Cl)c4)c3s2)C1)N1CCOCC1, the inhibition falls from 9% to 7.57%.

Going from NS(=O)(=O)c1ccc(N/N=C2\C(=O)Nc3cccc(CCc4ccncc4)c32)cc1 to CN(C)CCNC(=O)Nc1ccc(N(C)c2ccnc(Nc3ccc(CS(C)(=O)=O)cc3)n2)cc1, the inhibition rises from 20.6% to 79%.

Going from CCn1c(-c2nonc2N)nc2cncc(C(=O)NCCNC)c21 to Cn1c(-c2nonc2N)nc2cnccc21, the inhibition rises from 5.14% to 7.19%.

First: CS(=O)(=O)CCNCc1ccc(-c2ccc3ncnc(Nc4ccc(OCc5cccc(C(F)(F)F)c5)cc4)c3c2)o1
Second: COC(=O)Nc1nc2ccc(Oc3ccc(NC(=O)Nc4cc(C(F)(F)F)ccc4F)cc3)cc2s1
The inhibition of the first is lower: 4.78% for the first, 7.02% for the second.

Going from c1cnn2ncc(-c3ccnc(NCCCN4CCOCC4)n3)c2c1 to FC(F)(F)CNc1nccc(-c2cnn3ncccc23)n1, the inhibition falls from 8.82% to 1.83%.

Compared with O=C(O[C@H]1CN[C@H](C#Cc2cc3ncnc(Nc4ccc5c(ccn5Cc5cc(F)ccc5F)c4)c3s2)C1)N1CCOCC1, O=C(O[C@H]1CN[C@H](C#Cc2cc3ncnc(Nc4ccc5c(cnn5Cc5ccccc5)c4)c3s2)C1)N1CCOCC1 is lower in inhibition: 9.24% for the first, 3.44% for the second.

Compared with COc1ccc(Nc2ncc(-c3ccccc3)o2)cc1OC, CCS(=O)(=O)c1ccc(OC)c(Nc2ncc(-c3cccc(F)c3)o2)c1 is lower in inhibition: 75.4% for the first, 26.8% for the second.

Going from CC1=C(C(=O)Nc2ccc3[nH]nc(C)c3c2)C(c2ccc(C(F)(F)F)cc2)CC(=O)N1 (stereo unspecified) to CC1=C(C(=O)Nc2ccc3[nH]ncc3c2)C(c2ccc(F)cc2)N=C(c2ccc(C(F)(F)F)nc2)N1 (stereo unspecified), the inhibition falls from 88.3% to 51%.

First: Cc1nnc(-c2cccc(-c3ccc(C(=O)NCC4CC4)cc3)c2)o1
Second: CCS(=O)(=O)c1ccc(OC)c(Nc2ncc(-c3cccc(C(C)=O)c3)o2)c1
The inhibition of the first is lower: 7.79% for the first, 15.3% for the second.

Going from COc1cc2c(cc1Nc1nc(Nc3cccc(F)c3C(N)=O)c3cc[nH]c3n1)N(C(=O)CN1CCN(C(C)C)CC1)CC2 to COc1cc(N2CCN(C(C)C)CC2)ccc1Nc1nc(Nc2cccc(F)c2C(=O)O)c2cc[nH]c2n1, the inhibition rises from 0.34% to 6.46%.

Going from NC(=O)c1ccc2c(-c3ccnc(NCCCO)n3)c(-c3ccc(F)cc3)nn2c1 to CN1CCC(n2cnc(-c3ccc(F)cc3)c2-c2ccnc(NCCO)n2)CC1, the inhibition rises from 3.29% to 9.26%.

First: COc1ccccc1-c1cc(/C=C2\C(=O)Nc3ncc(Br)cc32)cc(Br)c1O
Second: CCOc1ccc2c(-c3ccnc(Nc4cc(OC)cc(C(F)(F)F)c4)n3)cnn2n1
The inhibition of the first is higher: 93% for the first, 13% for the second.

CN1CCC(C(=O)Nc2n[nH]c3nc(-c4ccc(O)cc4)c(Br)cc23)CC1 was tested, and the inhibition was 3.82% and 3.89%.
Nc1nccc(-c2c(-c3ccc(F)cc3)ncn2C2CCNCC2)n1 was tested, and the inhibition was 2.76% and 3.22%.

The compounds below were run against Aurora kinase B (Homo sapiens) (UniProt Q96GD4). Settings: at 0.1 µM.
Sequence of Aurora kinase B (Homo sapiens) (Q96GD4 whole entry): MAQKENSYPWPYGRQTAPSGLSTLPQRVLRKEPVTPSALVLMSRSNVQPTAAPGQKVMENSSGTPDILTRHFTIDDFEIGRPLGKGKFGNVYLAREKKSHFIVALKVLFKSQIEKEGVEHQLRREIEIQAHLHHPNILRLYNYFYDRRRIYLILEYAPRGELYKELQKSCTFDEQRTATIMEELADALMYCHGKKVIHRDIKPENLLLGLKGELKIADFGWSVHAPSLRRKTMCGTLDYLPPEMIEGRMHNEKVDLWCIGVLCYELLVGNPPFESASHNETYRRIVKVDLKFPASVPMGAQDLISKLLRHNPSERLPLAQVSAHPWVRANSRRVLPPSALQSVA

Compared with CNC(=O)c1cncc(/C=C/c2ccccc2C)c1, Cc1cc(O)cc(C)c1/C=C/c1cncc(C(=O)OC(C)(C)C)c1 is lower in inhibition: 3.77% for the first, 3.41% for the second.

First: CC(C)c1ccc(-c2cc(-c3c[nH]nc3-c3ccccn3)ccn2)cc1
Second: c1ccc(-c2n[nH]cc2-c2ccnc(-c3ccc(OCCn4ccnc4)cc3)c2)nc1
The inhibition of the first is lower: 0.9% for the first, 1.69% for the second.

Compared with Fc1cccc(COc2ccc(Nc3ncncc3C#Cc3ccccc3)cc2Cl)c1, O=C(O[C@H]1CN[C@H](C#Cc2cc3ncnc(Nc4ccc(OCc5cccc(F)c5)c(Cl)c4)c3s2)C1)N1CCOCC1 is higher in inhibition: -1.58% for the first, 3.72% for the second.

Compared with NS(=O)(=O)c1ccc(N/N=C2\C(=O)Nc3cccc(CCc4ccncc4)c32)cc1, CN(C)CCNC(=O)Nc1ccc(N(C)c2ccnc(Nc3ccc(CS(C)(=O)=O)cc3)n2)cc1 is higher in inhibition: 3.64% for the first, 21.6% for the second.

Compared with CCn1c(-c2nonc2N)nc2cncc(C(=O)NCCNC)c21, Cn1c(-c2nonc2N)nc2cnccc21 is lower in inhibition: 2.77% for the first, 1.6% for the second.

Compared with CS(=O)(=O)CCNCc1ccc(-c2ccc3ncnc(Nc4ccc(OCc5cccc(C(F)(F)F)c5)cc4)c3c2)o1, COC(=O)Nc1nc2ccc(Oc3ccc(NC(=O)Nc4cc(C(F)(F)F)ccc4F)cc3)cc2s1 is lower in inhibition: 5.65% for the first, 5.4% for the second.

First: c1cnn2ncc(-c3ccnc(NCCCN4CCOCC4)n3)c2c1
Second: FC(F)(F)CNc1nccc(-c2cnn3ncccc23)n1
The inhibition of the first is higher: 2.38% for the first, 1.65% for the second.

Going from O=C(O[C@H]1CN[C@H](C#Cc2cc3ncnc(Nc4ccc5c(ccn5Cc5cc(F)ccc5F)c4)c3s2)C1)N1CCOCC1 to O=C(O[C@H]1CN[C@H](C#Cc2cc3ncnc(Nc4ccc5c(cnn5Cc5ccccc5)c4)c3s2)C1)N1CCOCC1, the inhibition falls from 5.02% to 0.76%.

Compared with COc1ccc(Nc2ncc(-c3ccccc3)o2)cc1OC, CCS(=O)(=O)c1ccc(OC)c(Nc2ncc(-c3cccc(F)c3)o2)c1 is lower in inhibition: 8.72% for the first, 4.7% for the second.

Going from CC1=C(C(=O)Nc2ccc3[nH]nc(C)c3c2)C(c2ccc(C(F)(F)F)cc2)CC(=O)N1 (stereo unspecified) to CC1=C(C(=O)Nc2ccc3[nH]ncc3c2)C(c2ccc(F)cc2)N=C(c2ccc(C(F)(F)F)nc2)N1 (stereo unspecified), the inhibition falls from 7.45% to 3.38%.

First: Cc1nnc(-c2cccc(-c3ccc(C(=O)NCC4CC4)cc3)c2)o1
Second: CCS(=O)(=O)c1ccc(OC)c(Nc2ncc(-c3cccc(C(C)=O)c3)o2)c1
The inhibition of the first is higher: 3.21% for the first, 3.08% for the second.

Compared with COc1cc2c(cc1Nc1nc(Nc3cccc(F)c3C(N)=O)c3cc[nH]c3n1)N(C(=O)CN1CCN(C(C)C)CC1)CC2, COc1cc(N2CCN(C(C)C)CC2)ccc1Nc1nc(Nc2cccc(F)c2C(=O)O)c2cc[nH]c2n1 is higher in inhibition: 1.62% for the first, 4.82% for the second.

First: NC(=O)c1ccc2c(-c3ccnc(NCCCO)n3)c(-c3ccc(F)cc3)nn2c1
Second: CN1CCC(n2cnc(-c3ccc(F)cc3)c2-c2ccnc(NCCO)n2)CC1
The inhibition of the first is lower: 2.54% for the first, 4.23% for the second.

Going from COc1ccccc1-c1cc(/C=C2\C(=O)Nc3ncc(Br)cc32)cc(Br)c1O to CCOc1ccc2c(-c3ccnc(Nc4cc(OC)cc(C(F)(F)F)c4)n3)cnn2n1, the inhibition falls from 12.4% to 2.18%.

CN1CCC(C(=O)Nc2n[nH]c3nc(-c4ccc(O)cc4)c(Br)cc23)CC1 was tested, and the inhibition was -1.01% and 4.45%.
In the case of Nc1ncnc2occ(-c3ccc(NC(=O)Nc4cc(C(F)(F)F)ccc4F)cc3)c12, the inhibition is reported as 24.4% and 17.3%.
In the case of Nc1nccc(-c2c(-c3ccc(F)cc3)ncn2C2CCNCC2)n1, the inhibition is reported as -5.29% and 2.13%.

Reference: ChEMBL document CHEMBL1961873, “Compounds: GSK PKIS; Assays: Nanosyn kinase panel” (2012)
